From publication PMC7862700, “An all-to-all approach to the identification of sequence-specific readers for epigenetic DNA modifications on cytosine” come the findings set out here.

Holding throughout (assay): DAPPL (digital affinity profiling via proximity ligation, sequencing); 10 mM Tris-HCl pH 7.5, 50 mM NaCl, 1 mM DTT, 4% glycerol, room temperature, 30 min; GST-TFs on glutathione beads, 16-mer random dsDNA library, 0.1% formaldehyde crosslink after washing; high values mean tight binding
Holding throughout (conditions): protein: recombinant; tags: N-terminal GST; dsDNA, one strand shown

The target in one assay is T1, ELK1 (Homo sapiens, UniProt P19419 1-428).
T1 sequence: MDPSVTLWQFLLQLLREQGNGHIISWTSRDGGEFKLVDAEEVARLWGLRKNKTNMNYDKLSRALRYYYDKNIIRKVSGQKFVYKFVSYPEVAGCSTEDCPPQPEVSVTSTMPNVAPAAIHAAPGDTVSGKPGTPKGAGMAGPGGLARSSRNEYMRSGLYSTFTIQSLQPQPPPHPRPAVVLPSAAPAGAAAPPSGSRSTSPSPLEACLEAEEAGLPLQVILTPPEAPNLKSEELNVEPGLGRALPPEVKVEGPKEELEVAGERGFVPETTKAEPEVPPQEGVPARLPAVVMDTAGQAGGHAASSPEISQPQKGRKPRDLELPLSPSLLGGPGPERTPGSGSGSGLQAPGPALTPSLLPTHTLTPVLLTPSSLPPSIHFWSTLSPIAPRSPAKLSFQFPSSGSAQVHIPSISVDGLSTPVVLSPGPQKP
In outline:
(§1)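 GST fusions of human transcription factors were expressed in yeast and captured with glutathione beads. Once given DNA barcodes and pooled alongside a tag-only sample, they were incubated for 30 min at room temperature with 200 nmole of a random double-stranded 16-mer DNA library in Tris/NaCl/DTT/glycerol buffer, then washed, crosslinked (0.1% formaldehyde), proximity-ligated, PCR-amplified and sequenced on an Illumina NextSeq500. The binding signal of each hexamer is its read frequency for a factor divided by its frequency for the tag-only sample.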

A further assay concerns the target T2, GABPA (Homo sapiens, UniProt Q06546 1-454).
T2 sequence: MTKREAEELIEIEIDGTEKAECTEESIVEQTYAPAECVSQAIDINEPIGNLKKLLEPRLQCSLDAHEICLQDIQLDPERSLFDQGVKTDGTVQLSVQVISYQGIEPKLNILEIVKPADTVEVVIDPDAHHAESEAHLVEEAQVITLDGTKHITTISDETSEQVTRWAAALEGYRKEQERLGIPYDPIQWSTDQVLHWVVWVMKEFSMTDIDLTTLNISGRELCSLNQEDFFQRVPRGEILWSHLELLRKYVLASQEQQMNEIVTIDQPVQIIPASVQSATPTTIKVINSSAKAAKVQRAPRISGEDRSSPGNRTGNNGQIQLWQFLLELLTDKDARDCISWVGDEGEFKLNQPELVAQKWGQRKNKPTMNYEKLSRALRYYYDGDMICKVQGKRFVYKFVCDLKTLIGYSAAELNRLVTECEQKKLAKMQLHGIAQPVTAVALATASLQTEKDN
In outline:
as §1

The next assay deals with ELF1 (Homo sapiens, UniProt P32519 1-619). In outline: as §1
The target of the next assay is ETV5 (Homo sapiens, UniProt P41161 1-510). In outline: as §1
The target of the next assay is ELF4 (Homo sapiens, UniProt Q99607 1-663). The procedure, abridged:
as §1

The target of the next assay is T3, ELK4 (Homo sapiens, UniProt P28324-2 1-405).
T3 sequence: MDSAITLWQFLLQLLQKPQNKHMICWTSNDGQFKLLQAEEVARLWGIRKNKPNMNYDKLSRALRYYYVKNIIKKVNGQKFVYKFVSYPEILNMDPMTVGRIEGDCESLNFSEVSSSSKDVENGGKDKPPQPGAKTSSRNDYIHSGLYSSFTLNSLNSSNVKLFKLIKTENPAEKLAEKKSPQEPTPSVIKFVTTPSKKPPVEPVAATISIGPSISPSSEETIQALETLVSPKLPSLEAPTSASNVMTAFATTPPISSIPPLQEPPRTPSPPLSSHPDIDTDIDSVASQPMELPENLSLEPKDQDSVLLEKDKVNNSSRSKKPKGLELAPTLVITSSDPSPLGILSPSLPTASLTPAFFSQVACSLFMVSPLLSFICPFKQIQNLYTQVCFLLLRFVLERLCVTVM
In outline: as §1

For the next assay, the target named is T4, ELF3 (Homo sapiens, UniProt P78545 1-371).
T4 sequence: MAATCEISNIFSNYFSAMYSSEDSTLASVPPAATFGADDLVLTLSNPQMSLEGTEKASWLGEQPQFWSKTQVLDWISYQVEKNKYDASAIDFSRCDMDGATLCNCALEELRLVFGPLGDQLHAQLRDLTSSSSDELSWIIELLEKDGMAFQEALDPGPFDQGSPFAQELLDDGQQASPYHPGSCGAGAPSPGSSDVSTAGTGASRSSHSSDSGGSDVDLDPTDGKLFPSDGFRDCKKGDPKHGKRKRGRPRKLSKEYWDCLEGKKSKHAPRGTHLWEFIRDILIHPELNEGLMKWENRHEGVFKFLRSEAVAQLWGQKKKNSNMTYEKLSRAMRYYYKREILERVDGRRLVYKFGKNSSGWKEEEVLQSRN
The procedure, abridged: as §1

Another assay concerns the target ETV1 (Homo sapiens, UniProt P50549 1-477). The procedure, abridged:
as §1

Another assay addresses T5, ERF (Homo sapiens, UniProt P50548 1-548).
T5 sequence: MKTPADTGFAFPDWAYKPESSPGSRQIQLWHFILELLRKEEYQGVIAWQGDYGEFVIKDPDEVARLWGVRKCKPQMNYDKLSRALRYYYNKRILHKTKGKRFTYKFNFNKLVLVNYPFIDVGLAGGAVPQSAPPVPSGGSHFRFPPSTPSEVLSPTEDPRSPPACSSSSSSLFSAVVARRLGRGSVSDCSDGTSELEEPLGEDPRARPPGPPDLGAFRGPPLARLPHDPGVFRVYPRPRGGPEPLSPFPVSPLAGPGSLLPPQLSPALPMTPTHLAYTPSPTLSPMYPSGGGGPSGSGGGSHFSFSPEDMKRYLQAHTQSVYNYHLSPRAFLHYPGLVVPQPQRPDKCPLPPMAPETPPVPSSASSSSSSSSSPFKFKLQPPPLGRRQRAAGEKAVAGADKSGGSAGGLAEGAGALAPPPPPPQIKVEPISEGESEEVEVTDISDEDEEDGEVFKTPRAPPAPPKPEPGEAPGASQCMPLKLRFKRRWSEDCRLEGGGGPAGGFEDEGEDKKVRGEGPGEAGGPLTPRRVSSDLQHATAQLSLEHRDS
The procedure, abridged:
as §1

In the next assay the target is T6, ETV3L (Homo sapiens, UniProt Q6ZN32 1-361).
T6 sequence: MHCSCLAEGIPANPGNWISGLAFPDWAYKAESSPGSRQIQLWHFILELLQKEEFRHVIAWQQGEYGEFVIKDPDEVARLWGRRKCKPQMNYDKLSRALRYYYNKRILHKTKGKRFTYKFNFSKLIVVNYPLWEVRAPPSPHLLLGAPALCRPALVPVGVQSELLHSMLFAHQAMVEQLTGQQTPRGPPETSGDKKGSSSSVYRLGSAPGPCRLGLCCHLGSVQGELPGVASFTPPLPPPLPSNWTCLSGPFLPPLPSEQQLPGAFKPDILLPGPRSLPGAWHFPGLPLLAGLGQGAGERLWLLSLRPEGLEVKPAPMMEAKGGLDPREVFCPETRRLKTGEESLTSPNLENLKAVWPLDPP
In outline:
as §1

The target of a further assay is T7, ETV3 (Homo sapiens, UniProt P41162-2 1-143).
T7 sequence: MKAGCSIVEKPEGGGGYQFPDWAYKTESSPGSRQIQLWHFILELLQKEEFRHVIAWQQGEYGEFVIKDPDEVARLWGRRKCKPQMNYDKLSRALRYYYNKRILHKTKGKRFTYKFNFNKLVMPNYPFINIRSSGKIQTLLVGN
In outline:
as §1

The next assay concerns the target ETV6 (Homo sapiens, UniProt P41212 1-452). The procedure, abridged:
as §1

The target in the next assay is T8, ERG (Homo sapiens, UniProt P11308 1-479).
T8 sequence: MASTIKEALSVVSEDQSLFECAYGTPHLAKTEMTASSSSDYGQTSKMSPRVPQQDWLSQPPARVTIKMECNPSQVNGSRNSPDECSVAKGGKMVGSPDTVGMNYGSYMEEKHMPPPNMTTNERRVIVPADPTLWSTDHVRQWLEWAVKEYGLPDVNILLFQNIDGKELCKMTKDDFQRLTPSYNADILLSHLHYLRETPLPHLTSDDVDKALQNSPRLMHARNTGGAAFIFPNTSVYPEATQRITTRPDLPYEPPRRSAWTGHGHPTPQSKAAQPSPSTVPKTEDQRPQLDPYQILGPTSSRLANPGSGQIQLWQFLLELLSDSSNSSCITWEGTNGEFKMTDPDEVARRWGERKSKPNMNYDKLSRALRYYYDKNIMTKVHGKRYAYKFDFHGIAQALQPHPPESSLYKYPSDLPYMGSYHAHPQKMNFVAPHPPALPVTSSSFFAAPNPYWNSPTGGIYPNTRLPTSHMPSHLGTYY
The procedure, abridged:
as §1

In another assay the target is T9, ETV2 (Homo sapiens, UniProt O00321 1-342).
T9 sequence: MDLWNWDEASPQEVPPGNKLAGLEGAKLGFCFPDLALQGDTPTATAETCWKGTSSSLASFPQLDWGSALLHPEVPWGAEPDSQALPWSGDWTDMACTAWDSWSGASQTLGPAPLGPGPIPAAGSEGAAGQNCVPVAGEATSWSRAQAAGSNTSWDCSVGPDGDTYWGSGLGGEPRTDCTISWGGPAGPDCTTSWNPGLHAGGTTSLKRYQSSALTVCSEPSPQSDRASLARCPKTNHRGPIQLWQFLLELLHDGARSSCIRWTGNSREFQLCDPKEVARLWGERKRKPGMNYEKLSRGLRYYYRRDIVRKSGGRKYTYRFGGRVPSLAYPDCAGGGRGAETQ
In outline:
as §1

In another assay the target is T10, ETS2 (Homo sapiens, UniProt P15036 1-469).
T10 sequence: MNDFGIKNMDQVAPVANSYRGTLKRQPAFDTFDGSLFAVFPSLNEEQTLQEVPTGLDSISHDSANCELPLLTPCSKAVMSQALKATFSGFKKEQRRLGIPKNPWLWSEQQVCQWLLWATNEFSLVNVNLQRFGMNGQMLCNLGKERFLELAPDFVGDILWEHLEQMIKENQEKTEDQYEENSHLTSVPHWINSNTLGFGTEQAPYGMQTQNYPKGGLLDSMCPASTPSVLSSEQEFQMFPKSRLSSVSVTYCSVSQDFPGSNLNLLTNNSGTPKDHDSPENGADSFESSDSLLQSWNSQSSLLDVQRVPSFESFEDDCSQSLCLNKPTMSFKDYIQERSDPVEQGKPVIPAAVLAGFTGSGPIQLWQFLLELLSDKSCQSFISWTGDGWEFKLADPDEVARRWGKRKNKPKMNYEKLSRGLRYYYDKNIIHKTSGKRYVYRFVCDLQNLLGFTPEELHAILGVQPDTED
In outline: as §1

A further assay has as its target T11, SPDEF (Homo sapiens, UniProt O95238 1-335).
T11 sequence: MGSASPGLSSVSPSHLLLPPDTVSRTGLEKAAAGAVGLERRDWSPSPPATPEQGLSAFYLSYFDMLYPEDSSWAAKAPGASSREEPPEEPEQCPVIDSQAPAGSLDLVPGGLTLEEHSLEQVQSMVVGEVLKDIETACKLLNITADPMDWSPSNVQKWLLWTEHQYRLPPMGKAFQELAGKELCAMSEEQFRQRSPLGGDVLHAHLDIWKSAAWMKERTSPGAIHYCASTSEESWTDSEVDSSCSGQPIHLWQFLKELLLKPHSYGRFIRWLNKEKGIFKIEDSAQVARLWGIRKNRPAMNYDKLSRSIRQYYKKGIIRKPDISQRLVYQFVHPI
In outline:
as §1

Another assay addresses T12, ETV7 (Homo sapiens, UniProt Q9Y603 1-341).
T12 sequence: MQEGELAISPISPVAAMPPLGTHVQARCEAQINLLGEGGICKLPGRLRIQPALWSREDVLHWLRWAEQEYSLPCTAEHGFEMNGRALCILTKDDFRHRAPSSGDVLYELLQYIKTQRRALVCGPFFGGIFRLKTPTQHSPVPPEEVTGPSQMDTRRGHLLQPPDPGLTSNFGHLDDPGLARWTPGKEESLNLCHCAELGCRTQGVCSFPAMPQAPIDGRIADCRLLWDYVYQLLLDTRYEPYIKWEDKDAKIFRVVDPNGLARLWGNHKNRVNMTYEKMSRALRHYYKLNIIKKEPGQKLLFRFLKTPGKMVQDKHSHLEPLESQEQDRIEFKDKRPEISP
In outline:
as §1

ETV1, sequence (P50549 whole entry): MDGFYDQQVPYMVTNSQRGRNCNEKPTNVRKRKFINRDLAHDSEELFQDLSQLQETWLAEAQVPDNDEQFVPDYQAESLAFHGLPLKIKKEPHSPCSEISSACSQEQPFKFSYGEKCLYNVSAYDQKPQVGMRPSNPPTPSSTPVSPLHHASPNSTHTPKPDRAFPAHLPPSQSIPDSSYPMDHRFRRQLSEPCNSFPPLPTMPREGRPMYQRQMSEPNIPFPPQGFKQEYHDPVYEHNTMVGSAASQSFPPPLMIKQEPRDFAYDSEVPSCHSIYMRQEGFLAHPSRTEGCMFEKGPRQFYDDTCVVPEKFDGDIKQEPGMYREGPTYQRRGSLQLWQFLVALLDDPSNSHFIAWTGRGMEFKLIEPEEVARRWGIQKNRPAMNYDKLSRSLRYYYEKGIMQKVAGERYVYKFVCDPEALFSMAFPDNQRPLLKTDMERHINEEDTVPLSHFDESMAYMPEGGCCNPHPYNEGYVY
ETV6, sequence (P41212 whole entry): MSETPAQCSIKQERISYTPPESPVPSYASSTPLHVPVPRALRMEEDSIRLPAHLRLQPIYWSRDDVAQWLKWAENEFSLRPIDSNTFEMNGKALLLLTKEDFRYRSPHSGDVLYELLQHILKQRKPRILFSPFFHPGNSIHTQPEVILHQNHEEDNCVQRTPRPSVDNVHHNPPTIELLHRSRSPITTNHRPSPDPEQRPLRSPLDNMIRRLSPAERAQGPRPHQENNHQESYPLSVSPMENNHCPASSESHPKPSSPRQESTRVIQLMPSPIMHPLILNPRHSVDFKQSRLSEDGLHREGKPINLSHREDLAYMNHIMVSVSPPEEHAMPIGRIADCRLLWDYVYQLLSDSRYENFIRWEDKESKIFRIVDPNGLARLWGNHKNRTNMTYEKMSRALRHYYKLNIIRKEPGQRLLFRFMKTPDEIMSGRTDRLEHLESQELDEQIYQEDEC
ETV5, sequence (P41161 whole entry): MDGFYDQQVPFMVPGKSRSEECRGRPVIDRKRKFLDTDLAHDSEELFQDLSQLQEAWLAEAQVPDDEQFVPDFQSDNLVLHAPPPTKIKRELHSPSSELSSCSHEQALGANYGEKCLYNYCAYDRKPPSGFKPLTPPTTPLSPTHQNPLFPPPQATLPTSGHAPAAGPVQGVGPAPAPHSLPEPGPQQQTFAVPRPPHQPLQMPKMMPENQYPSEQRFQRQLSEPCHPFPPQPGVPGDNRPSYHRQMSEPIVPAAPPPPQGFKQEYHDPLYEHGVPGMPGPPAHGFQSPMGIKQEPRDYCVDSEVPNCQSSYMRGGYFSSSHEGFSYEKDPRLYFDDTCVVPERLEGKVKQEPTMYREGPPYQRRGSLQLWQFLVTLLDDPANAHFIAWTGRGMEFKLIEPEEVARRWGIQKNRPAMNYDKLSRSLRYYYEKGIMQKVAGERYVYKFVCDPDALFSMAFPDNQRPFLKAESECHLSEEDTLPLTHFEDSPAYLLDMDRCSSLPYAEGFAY
ELF1, sequence (P32519 whole entry): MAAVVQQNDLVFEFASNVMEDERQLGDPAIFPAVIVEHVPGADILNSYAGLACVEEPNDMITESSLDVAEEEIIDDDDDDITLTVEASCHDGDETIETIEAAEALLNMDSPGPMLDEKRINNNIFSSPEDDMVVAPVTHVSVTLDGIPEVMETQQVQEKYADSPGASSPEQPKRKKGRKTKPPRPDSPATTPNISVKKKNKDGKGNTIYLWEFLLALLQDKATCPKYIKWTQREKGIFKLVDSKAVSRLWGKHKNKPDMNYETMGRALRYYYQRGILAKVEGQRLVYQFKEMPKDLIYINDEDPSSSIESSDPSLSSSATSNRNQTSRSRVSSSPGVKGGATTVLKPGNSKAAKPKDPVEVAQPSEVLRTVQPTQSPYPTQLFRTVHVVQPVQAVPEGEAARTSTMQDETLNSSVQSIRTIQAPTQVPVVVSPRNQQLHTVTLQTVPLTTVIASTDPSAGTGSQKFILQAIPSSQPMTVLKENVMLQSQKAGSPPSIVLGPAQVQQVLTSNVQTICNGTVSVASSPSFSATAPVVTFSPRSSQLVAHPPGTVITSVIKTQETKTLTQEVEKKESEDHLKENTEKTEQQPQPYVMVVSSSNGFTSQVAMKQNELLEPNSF
ELF4, sequence (Q99607 whole entry): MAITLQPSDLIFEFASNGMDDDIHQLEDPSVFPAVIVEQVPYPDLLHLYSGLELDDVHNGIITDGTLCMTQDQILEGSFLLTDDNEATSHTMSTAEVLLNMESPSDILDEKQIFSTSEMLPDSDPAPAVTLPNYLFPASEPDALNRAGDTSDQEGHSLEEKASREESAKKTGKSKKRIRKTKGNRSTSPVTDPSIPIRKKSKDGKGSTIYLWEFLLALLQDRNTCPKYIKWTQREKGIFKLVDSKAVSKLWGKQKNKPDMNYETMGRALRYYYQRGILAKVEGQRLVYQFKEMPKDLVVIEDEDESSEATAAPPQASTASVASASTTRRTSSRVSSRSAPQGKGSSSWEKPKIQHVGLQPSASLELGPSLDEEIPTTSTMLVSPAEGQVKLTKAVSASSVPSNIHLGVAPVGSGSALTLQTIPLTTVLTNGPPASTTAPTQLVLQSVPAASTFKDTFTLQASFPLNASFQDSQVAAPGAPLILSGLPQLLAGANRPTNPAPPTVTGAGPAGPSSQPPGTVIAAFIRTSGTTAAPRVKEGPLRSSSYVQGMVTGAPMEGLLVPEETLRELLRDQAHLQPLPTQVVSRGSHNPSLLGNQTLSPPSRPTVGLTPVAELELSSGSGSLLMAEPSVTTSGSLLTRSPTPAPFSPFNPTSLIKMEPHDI

Turning to GCAAAC, the binding signal with ELK1 was 1.03 fold enrichment (6-mer frequency, TF over GST control); with GABPA, 1.01 fold enrichment (6-mer frequency, TF over GST control); with ELF1, 1.01 fold enrichment (6-mer frequency, TF over GST control); in the assay with ETV5, 1.01 fold enrichment (6-mer frequency, TF over GST control); in the assay with ELF4, 1.06 fold enrichment (6-mer frequency, TF over GST control); with ELK4 it was 1.02 fold enrichment (6-mer frequency, TF over GST control). Besides, the binding signal in the assay with ELF3 was 1.13 fold enrichment (6-mer frequency, TF over GST control); with ETV1, 1.03 fold enrichment (6-mer frequency, TF over GST control); with ERF, 1.01 fold enrichment (6-mer frequency, TF over GST control); with ETV3L, 1.05 fold enrichment (6-mer frequency, TF over GST control); with ETV3, 1.04 fold enrichment (6-mer frequency, TF over GST control); in the assay with ETV6, 1.06 fold enrichment (6-mer frequency, TF over GST control).
Take TCAGTT: the binding signal with ELK1 was 1.03 fold enrichment (6-mer frequency, TF over GST control); in the assay with ERG it was 1.03 fold enrichment (6-mer frequency, TF over GST control); in the assay with ETV5, 1 fold enrichment (6-mer frequency, TF over GST control); with ELK4 it was 1.08 fold enrichment (6-mer frequency, TF over GST control); with ETV2, 1.05 fold enrichment (6-mer frequency, TF over GST control); with ETV1 it was 1.04 fold enrichment (6-mer frequency, TF over GST control). In addition, the binding signal is 1.05 fold enrichment (6-mer frequency, TF over GST control) in the assay with ETV3L; 1.04 fold enrichment (6-mer frequency, TF over GST control) with ETS2; 1.04 fold enrichment (6-mer frequency, TF over GST control) in the assay with SPDEF; 1.02 fold enrichment (6-mer frequency, TF over GST control) with ETV7; 1.05 fold enrichment (6-mer frequency, TF over GST control) with ETV3; 1.03 fold enrichment (6-mer frequency, TF over GST control) with ETV6.
